From PubChem
Hits are enriched below; roughly 3.8% of the tested compounds scored in any of these assays.
FAS-TE inh: FAS thioesterase (human) inhibition. recombinant FAS-TE, OMFH fluorogenic substrate, fluorescence endpoint. inhibition, % at 15 µM. 360,000 tested, 0.67% active;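 active means compounds whose normalised, plate-corrected inhibition of enzyme fluorescence in the single-dose primary screen is 50% or more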;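 further: 0% = DMSO with enzyme and 100% = substrate without enzyme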
Target sequence (P49327 whole entry, looked up): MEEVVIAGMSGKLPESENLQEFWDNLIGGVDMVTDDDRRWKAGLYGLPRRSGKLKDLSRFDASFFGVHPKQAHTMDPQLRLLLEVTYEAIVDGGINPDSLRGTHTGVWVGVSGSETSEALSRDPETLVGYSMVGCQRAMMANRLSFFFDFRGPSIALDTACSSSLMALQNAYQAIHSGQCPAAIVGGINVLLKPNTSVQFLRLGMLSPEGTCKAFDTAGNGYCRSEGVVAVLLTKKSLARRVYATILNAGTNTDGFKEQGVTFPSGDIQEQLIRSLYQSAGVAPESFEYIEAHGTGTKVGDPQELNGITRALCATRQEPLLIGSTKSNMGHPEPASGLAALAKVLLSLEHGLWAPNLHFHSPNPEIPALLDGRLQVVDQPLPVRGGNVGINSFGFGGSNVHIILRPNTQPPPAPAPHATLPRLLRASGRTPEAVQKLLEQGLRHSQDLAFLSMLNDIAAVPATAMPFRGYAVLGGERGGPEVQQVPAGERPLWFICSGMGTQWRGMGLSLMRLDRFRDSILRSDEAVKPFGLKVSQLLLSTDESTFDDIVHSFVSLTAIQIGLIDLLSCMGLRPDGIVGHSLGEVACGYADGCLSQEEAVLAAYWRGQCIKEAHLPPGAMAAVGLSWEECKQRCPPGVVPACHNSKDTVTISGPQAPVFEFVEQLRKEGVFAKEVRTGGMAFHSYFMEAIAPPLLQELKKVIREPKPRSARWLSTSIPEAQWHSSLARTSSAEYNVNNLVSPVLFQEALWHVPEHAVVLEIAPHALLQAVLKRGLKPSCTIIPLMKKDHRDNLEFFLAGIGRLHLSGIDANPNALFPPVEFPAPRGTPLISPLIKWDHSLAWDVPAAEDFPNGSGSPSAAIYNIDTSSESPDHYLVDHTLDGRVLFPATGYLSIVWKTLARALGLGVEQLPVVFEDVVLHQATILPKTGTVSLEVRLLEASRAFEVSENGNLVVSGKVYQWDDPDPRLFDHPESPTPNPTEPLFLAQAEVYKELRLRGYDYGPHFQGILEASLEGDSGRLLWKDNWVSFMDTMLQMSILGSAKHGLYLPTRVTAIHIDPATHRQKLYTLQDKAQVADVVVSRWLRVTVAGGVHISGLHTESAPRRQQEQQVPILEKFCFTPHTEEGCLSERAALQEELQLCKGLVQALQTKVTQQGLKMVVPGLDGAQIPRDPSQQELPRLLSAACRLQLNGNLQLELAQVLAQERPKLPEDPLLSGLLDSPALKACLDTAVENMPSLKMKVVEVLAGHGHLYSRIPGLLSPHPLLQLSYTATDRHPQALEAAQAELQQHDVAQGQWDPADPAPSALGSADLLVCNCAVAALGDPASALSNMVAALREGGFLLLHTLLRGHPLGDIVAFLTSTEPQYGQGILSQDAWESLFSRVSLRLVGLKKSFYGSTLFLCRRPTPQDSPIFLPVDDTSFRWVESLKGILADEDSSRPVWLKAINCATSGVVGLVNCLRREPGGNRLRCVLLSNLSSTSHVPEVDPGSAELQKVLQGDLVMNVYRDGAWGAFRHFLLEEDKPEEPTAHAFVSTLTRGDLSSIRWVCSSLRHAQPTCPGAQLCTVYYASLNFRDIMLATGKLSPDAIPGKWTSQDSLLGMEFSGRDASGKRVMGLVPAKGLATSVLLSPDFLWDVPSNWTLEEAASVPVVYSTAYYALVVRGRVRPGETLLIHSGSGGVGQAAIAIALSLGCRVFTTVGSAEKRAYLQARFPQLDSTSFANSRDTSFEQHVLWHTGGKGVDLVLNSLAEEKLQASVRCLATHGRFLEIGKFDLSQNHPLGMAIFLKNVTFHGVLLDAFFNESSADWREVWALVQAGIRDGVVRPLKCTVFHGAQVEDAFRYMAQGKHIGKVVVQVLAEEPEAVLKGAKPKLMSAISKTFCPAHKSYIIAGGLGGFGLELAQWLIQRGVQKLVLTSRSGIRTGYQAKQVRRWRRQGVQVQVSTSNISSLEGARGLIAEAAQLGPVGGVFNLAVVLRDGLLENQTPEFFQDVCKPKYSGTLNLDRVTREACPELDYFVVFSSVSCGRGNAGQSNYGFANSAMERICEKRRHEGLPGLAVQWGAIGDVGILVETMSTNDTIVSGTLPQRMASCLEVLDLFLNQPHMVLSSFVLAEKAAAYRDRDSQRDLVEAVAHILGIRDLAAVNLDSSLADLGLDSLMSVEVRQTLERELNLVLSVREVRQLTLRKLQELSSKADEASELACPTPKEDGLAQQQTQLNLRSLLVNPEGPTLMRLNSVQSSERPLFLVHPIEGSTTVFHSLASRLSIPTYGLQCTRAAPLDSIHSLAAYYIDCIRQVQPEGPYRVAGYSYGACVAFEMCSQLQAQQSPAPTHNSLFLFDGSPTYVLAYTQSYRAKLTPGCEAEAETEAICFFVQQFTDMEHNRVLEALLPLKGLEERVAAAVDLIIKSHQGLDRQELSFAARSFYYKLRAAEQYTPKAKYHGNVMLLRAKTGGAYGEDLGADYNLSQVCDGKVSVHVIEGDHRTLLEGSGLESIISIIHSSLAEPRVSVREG
Mot1-301 SUMO: inhibitors of SUMOylation pathway: yeast Mot1-301 growth rescue. S. cerevisiae Mot1-301 growth rescue, ATP luminescence, 38.5C; percent above DMSO median, 100 means doubled. growth rescue, % at 18.8 µM. 320,000 tested, 1% active. AID 2716;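 active means every valid replicate shows activation above 250% relative to neutral control wells; inactive means the rest, any valid replicate at or below 250%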;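 further: OY570 slx delta 5 strain wells were the positive control but not used for scaling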
MPTP block: blocks calcium-induced mitochondrial swelling; isolated mouse mitochondria, Ca2+ swelling absorbance, 30 min; inhibition, % at 10 µM; 360,000 tested, 1.4% active; AID 602449;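 active means inhibition of 50% or more, scaled per plate between neutral and stimulator controls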;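 further: 0% = DMSO wells given calcium and 100% = 1 mM EGTA wells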
Yeast superoxide: yeast age-related superoxide inhibition as caloric restriction mimetic. S. cerevisiae aged cells, superoxide DHE fluorescence; hits give low values. superoxide response (% of plate mean), % at 10 µM. 330,000 tested, 0.18% active;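 active means superoxide response under a set limit, about three screen SD below normal, cut at about 65% in these data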;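 further: yeast aged for seven days with compound at 30 °C before DHE staining; 100% = average MFI of all compound-treated wells on the plate with controls excluded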
H9c2 protect: myocardial damage modulation in H9c2 cells. H9c2 cardiomyocytes, H2O2 injury protection, ATPLite, 2 h. 360,000 tested, 0.63% active. protection from H2O2 cell death, % at 20 µM;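 active means compounds giving at least 50% protection of heart cells from peroxide-induced death in the single-dose screen, raw or plate-pattern-corrected value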;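 further: 0% = DMSO wells with peroxide and 100% = DMSO wells without peroxide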
aDG glyco act: alpha-DG glycosylation activation | 360,000 tested, 0.22% active | AID 624168 | activation, % at 10 µM | Pro5-aDG cells, alpha-DG glycosylation AlphaScreen (IIH6); 0% Pro5, 100% B10-LARGE cell signal;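 active means activation of at least 8% versus controls, or a plate z-score of at least 8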;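 further: Pro5 are CHO cells carrying HIG-tagged alpha-DG that lacks glycosylation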
* hit, by the source's call.

Screening O=C(Nc1ccccc1F)c1ccc2ncsc2c1 returned FAS-TE inh -1, Mot1-301 SUMO -17, MPTP block 1, Yeast superoxide 104, H9c2 protect -3 and aDG glyco act 0.
Screening CN(CC(=O)Nc1n[nH]c(=S)s1)S(=O)(=O)c1cccc2cccnc12 returned FAS-TE inh -6, Mot1-301 SUMO -12, MPTP block -2, Yeast superoxide 96, H9c2 protect -2 and aDG glyco act 0.
Screening NC(=O)c1ccccc1OCC(=O)NC12CC3CC(CC(C3)C1)C2 returned FAS-TE inh -2, Mot1-301 SUMO 17, MPTP block 1, Yeast superoxide 97, H9c2 protect 56* and aDG glyco act 0.
COc1cc(NC(=O)c2ccco2)c(OC)cc1NC(=O)Nc1cccc(Cl)c1 was read as FAS-TE inh 11, Mot1-301 SUMO -2, MPTP block 2, Yeast superoxide 98, H9c2 protect 65* and aDG glyco act 0.
For C=CCn1c(=O)/c(=C/c2ccsc2)s/c1=C(\C#N)C(=O)NCCN1CCOCC1 the results were FAS-TE inh -4, MPTP block 0, H9c2 protect 19 and aDG glyco act 0.
`CCOc1ccc(-c2cc(C(=O)NCC3CCCO3)c3ccccc3n2)cc1` (configuration not stated) gave FAS-TE inh 2, Mot1-301 SUMO 352*, MPTP block 1, Yeast superoxide 120, H9c2 protect 0 and aDG glyco act 1.
`CC(NC(=O)COC(=O)C1CC1C)c1cccc(Cl)c1` (configuration not stated) gave FAS-TE inh -4, Mot1-301 SUMO 9, MPTP block -1, Yeast superoxide 93, H9c2 protect -8 and aDG glyco act 0.
COc1ccc(Br)cc1C(C[N+](=O)[O-])c1c(N)n(C)c(=O)n(C)c1=O (configuration not stated) was read as FAS-TE inh 0, Mot1-301 SUMO 330*, MPTP block 1, Yeast superoxide 108, H9c2 protect -2 and aDG glyco act 0.
`Cc1cc([N+](=O)[O-])nn1CC(=O)N/N=C/c1ccccc1O` gave FAS-TE inh 35, Mot1-301 SUMO 1, MPTP block 2, Yeast superoxide 92, H9c2 protect 58* and aDG glyco act 0.
Screening COc1cc(-c2nnc(COC(=O)C3c4ccccc4Oc4ccccc43)o2)cc(OC)c1OC returned FAS-TE inh 10, Mot1-301 SUMO -2, MPTP block 1, Yeast superoxide 92, H9c2 protect 16 and aDG glyco act 0.
For CC(C)Oc1cc(F)ccc1-c1cc(C(=O)NCc2ccccn2)[nH]n1 the results were FAS-TE inh -8, MPTP block 0, H9c2 protect 3 and aDG glyco act 0.
C[C@@]12C(=O)OC(=O)[C@]1(C)C1CCC2O1 was read as FAS-TE inh -5, Mot1-301 SUMO 12, MPTP block -1, Yeast superoxide 51*, H9c2 protect 67* and aDG glyco act 0.
Screening CCOC(=O)C1(C)NC(c2cccs2)C2C(=O)N(c3ccc(C)cc3)C(=O)C21 (configuration not stated) returned FAS-TE inh 0, Mot1-301 SUMO 59, MPTP block 0, Yeast superoxide 106, H9c2 protect 2 and aDG glyco act 0.
Screening CS(=O)(=O)N(Cc1ccc(C(=O)NCCSc2ccccn2)cc1)c1ccccc1 returned FAS-TE inh -7, Mot1-301 SUMO 0, MPTP block 1, Yeast superoxide 89, H9c2 protect 62* and aDG glyco act 0.
For COC(=O)/C=C/C(=O)N1CCN(c2ccccc2C)CC1 the results were FAS-TE inh -6, Mot1-301 SUMO 439*, MPTP block 0, Yeast superoxide 92, H9c2 protect 3 and aDG glyco act 1.
Screening COc1cc(-c2cc(NC(C)=O)c3ncc(-c4ccc(C(C)=O)cc4)n3c2)cc(OC)c1OC returned FAS-TE inh 20, MPTP block 1, H9c2 protect 61* and aDG glyco act 0.
Screening CCC(ONc1ccccc1C(F)(F)F)(C(=O)NN(C)C)c1ccccc1 (configuration not stated) returned FAS-TE inh 1, Mot1-301 SUMO -2, MPTP block 1, Yeast superoxide 100, H9c2 protect 53* and aDG glyco act 1.
Screening Cc1cc(OC(=O)c2cccs2)ccc1C(C)C returned FAS-TE inh 14, Mot1-301 SUMO 14, MPTP block -1, Yeast superoxide 105, H9c2 protect -13 and aDG glyco act 0.
For CCN1CCN(c2ccc(S(=O)(=O)N3CCOCC3)cc2NC(=O)c2cc(Cl)nc3ccccc23)CC1 the results were FAS-TE inh 0, Mot1-301 SUMO 18, MPTP block -4, Yeast superoxide 98, H9c2 protect 16 and aDG glyco act 0.
COCCn1cnc2c(c1=O)c1nc3ccccc3nc1n2/N=C/c1ccc(OC)c(OC)c1 was read as FAS-TE inh 0, Mot1-301 SUMO -5, MPTP block 1, Yeast superoxide 104, H9c2 protect 51* and aDG glyco act 0.
For O=C1C2CCCN2C(=S)N1c1ccccc1 (configuration not stated) the results were FAS-TE inh -7, Mot1-301 SUMO 300, MPTP block 0, Yeast superoxide 95, H9c2 protect 4 and aDG glyco act 0.
For CC(C)Cc1ccc(-c2cc3nc(NCCc4ccc(S(N)(=O)=O)cc4)ccn3n2)cc1 the results were FAS-TE inh 18, MPTP block 2, H9c2 protect -17 and aDG glyco act 1.
For Cc1nc(SCC(=O)N2CCCCC2)c2c(C)c(C)sc2n1 the results were FAS-TE inh -1, Mot1-301 SUMO 309*, MPTP block 0, Yeast superoxide 97, H9c2 protect -7 and aDG glyco act 0.
Screening O=C(CN1C(=O)NC2(CCCC2)C1=O)Nc1ccc(Cl)c(C(F)(F)F)c1 returned FAS-TE inh 10, Mot1-301 SUMO 110, MPTP block -1, Yeast superoxide 92, H9c2 protect -4 and aDG glyco act 0.
COc1ccc(CCC(=O)Nc2nnc(C(F)(F)F)s2)cc1 was read as FAS-TE inh 2, Mot1-301 SUMO 0, MPTP block 2, Yeast superoxide 99, H9c2 protect -2 and aDG glyco act 0.
For CCN(CC)S(=O)(=O)c1ccc(N/N=C/c2ccc(O)cc2O)nc1 the results were FAS-TE inh 2, Mot1-301 SUMO -22, MPTP block 2, Yeast superoxide 102, H9c2 protect 78* and aDG glyco act 1.
